Compound activity deposited in PubChem BioAssay by several laboratories.
NALP1 yeast inh = NALP1 inhibition. S. cerevisiae NALP1/ASC/caspase-1 growth, X-gal OD620, 72 h. inhibition, % at 10 µM. actives 0.61% (n = 280,000); in the data active = inhibition mostly above about 24%, no sharp cut-off; inactive = mostly below about 32%
CR mimetic SO = yeast age-related superoxide inhibition as caloric restriction mimetic; superoxide response (% of plate mean), % at 10 µM; S. cerevisiae aged cells, superoxide DHE fluorescence; active compounds read low; actives 0.18% (n = 330,000);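 active = superoxide response under a set limit, about three screen SD below normal, cut at about 65% in these data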;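 note: yeast aged for seven days with compound at 30 °C before DHE staining; 100% = average MFI of all compound-treated wells on the plate with controls excluded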
dFosB act = enhances mouse delta FosB homodimer DNA binding | activation, % at 25 µM | AID 493131 | actives 0.99% (n = 340,000) | P13346 | purified delta FosB, TAMRA-CDK5 oligo fluorescence polarization; percent of positive-control signal above neutral wells;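 active = mean activation above about 17%, with every replicate also reaching it, limit read from the data, passing the limit was not always enough; inconclusive = only one of the two conditions met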
Target sequence (P13346 whole entry, looked up): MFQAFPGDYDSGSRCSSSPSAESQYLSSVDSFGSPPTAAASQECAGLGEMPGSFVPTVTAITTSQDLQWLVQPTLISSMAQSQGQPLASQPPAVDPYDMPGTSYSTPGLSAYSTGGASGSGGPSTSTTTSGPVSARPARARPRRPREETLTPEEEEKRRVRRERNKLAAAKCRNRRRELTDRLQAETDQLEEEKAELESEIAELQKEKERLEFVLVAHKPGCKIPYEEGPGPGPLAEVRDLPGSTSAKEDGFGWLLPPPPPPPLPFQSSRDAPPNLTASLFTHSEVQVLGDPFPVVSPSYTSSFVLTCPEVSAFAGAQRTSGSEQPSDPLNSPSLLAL
NR3A LBD binder = modulates the human NR3A ligand-binding domain | Tm shift relative to glycine control, % at 25 µM | actives 2.5% (n = 340,000) | AID 1259313 | NR3A LBD differential scanning fluorimetry, Tm shift; 0% = protein alone, 100% = glycine-bound protein;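 active = melting temperature shift of at least 10% of the positive control shift, at one fixed dose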
UBC13 inh = blocks human UBC13 polyubiquitin chain formation | TR-FRET | inhibition, % at 20 µM | actives 0.47% (n = 330,000) | AID 485273; in the data active = inhibition above about 45%, passing the limit was not always enough; inconclusive = no clear call, values can overlap the other calls
Casp3 counter = inhibits human caspase-3 in UBC13 counter-screen; AID 488856; Recombinant caspase-3, Caspase-Glo 3/7 luminescence, 60 min; shares compounds with UBC13 inh; actives 4% (n = 1,400); inhibition, % at 20 µM;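 active = mean inhibition across replicates above about 26%, limit read from the data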;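 note: plate controls were DMSO with caspase-3 for no effect and DMSO wells lacking enzyme for full effect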
Target sequence (P42574 whole entry, looked up): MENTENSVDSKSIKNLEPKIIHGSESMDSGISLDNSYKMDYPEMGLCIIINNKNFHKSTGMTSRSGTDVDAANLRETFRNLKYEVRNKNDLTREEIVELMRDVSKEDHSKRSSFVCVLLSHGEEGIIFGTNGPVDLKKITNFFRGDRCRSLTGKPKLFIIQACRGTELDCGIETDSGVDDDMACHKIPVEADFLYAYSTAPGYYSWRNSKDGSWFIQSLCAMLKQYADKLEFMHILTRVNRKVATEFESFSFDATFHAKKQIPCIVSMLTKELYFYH
UBC13 conf = human UBC13 polyubiquitin inhibition, confirmed; shares compounds with UBC13 inh; UBC13 polyubiquitination, TR-FRET, biochemical; inhibition, % at 10 µM; actives 68% (n = 1,400); in the data active = inhibition above about 45%; inconclusive = no clear call, values can overlap the other calls
Active calls of the source: *; ? = inconclusive; . = no result given. The list is not random: actives were taken first. Their share in the collection is about 4.3%.

SMILES | NALP1 yeast inh | CR mimetic SO | dFosB act | NR3A LBD binder | UBC13 inh | Casp3 counter | UBC13 conf
O=C(Nc1ccccc1C(=O)O)c1cccc(NS(=O)(=O)c2ccc(Br)cc2)c1 | -24 | 104 | 4 | 8 | . | . | .
CCOC(=O)[C@@H]1[C@H]2COc3ccccc3[C@H]2N2C(=O)N(c3ccccc3)C(=O)[C@]12C | -10 | 99 | -4 | -1 | 6 | . | .
Cn1c2ccc(F)cc2c2nc3ccccc3nc21 | 17 | 93 | -55 | -3 | 51* | 9 | 14
COc1ccc(/C=C/c2noc(-c3ccccc3O)n2)cc1 | 39 | 92 | 4 | -2 | -6 | . | .
CSCCC(NC(=O)COc1ccccc1)C(=O)N1CCC(C(N)=O)CC1 (configuration not stated) | . | 114 | -3 | 0 | 68* | 2 | 86*
Cc1ccc(-c2csc(NC(=O)CSc3nc4ccccc4c(=O)n3CCCN(C)C)n2)cc1 | 4 | 109 | -37 | -13 | 89* | 2 | 94*
CN(C)CCCN(C(=O)c1ccc2c(c1)CCCC2)c1nc2ccc(Cl)cc2s1 | 82* | 106 | 6 | 11* | 65* | 2 | 93*
O=C(NCCCN1CCN(c2ccccc2)CC1)C1CCCN(c2ncnc3c2nc2n3CCCCC2)C1 (configuration not stated) | 12 | 96 | -7 | -1 | 80* | -5 | 101*
COc1ccc(/C=N/Nc2ncnc3sc(C)c(C)c23)cc1 | 31 | 102 | -11 | -10 | -19 | . | .
O=C1Nc2c(c(=O)[nH]c(=O)n2-c2ccccc2)C(C(F)(F)F)(C(F)(F)F)N1 | 11 | 90 | 6 | -2 | 4 | . | .
Cc1cccc(C(=O)NC(=S)NC(C)c2ccccc2)c1 (configuration not stated) | . | 113 | . | 1 | 0 | . | .
O=c1c2sccc2[nH]c(=S)n1-c1ccccc1 | -2 | 111 | 0 | 0 | 65* | 2 | ?
Cc1nnsc1-c1c(C(=O)N2CCOCC2)c(C)nn1-c1ccccc1 | -10 | 101 | -13 | -2 | 2 | . | .
COc1cccc(/C=N\NC(=O)c2sc(N)nc2C)c1OC | 12 | 91 | -8 | -2 | 105* | 15 | 110*
CN1CC2=Cc3ccccc3OC23Oc2ccccc2C=C3C1 | 22 | 100 | 1 | -2 | 85* | -2 | 94*
Cc1ccc(/C=C2\SC(=S)N(/N=C/c3cc([N+](=O)[O-])ccc3O)C2=O)o1 | 3 | 88 | -15 | 4 | -29 | . | .
CC(C)Cn1c(N)c(C(=O)CSc2nc3ccccc3c(=O)n2CCCN2CCOCC2)c(=O)n(C)c1=O | 2 | 103 | . | . | 8 | . | .
Cc1c(Br)c([N+](=O)[O-])nn1CCCC(=O)Nc1c(C)n(C)n(-c2ccccc2)c1=O | 1 | 108 | 0 | 0 | 49* | 3 | 42
CCCCCOc1ccc(Br)cc1/C(C)=N/NC1=NCCN1 | 83* | 93 | 3 | 2 | 58* | -3 | 64*
COc1cc2sc(-c3ccc(S(C)(=O)=O)cc3)c(C(=O)NCc3ccc(C)o3)c2cc1OC | . | 100 | -6 | 1 | 46* | 5 | 42
CN(Cc1ccc(C(C)(C)C)cc1)C(=O)Cc1ccc(S(=O)(=O)N2CCOCC2)s1 | . | 94 | -3 | 1 | 18 | . | .
COc1ccc(NC(=O)c2cc(C)nc3ccccc23)cc1S(=O)(=O)Nc1ccccc1Cl | 38 | 97 | 0 | -14 | 6 | . | .
Cc1cc2oc3cc(NCCC4CCCN4C)ccc3c(=O)c2cc1C (configuration not stated) | . | 90 | ? | -10 | 61* | 21 | 47*
O=C(CSCc1ccc([N+](=O)[O-])cc1)NN=C1CCCCCC1 | 5 | 80 | -6 | -20 | 91* | -2 | 105*
CCOc1ccc(NCC(=O)Nc2ccc(C)cc2C)cc1 | -13 | 81 | -8 | -1 | -4 | . | .
SMILES | NALP1 yeast inh | CR mimetic SO | dFosB act | NR3A LBD binder | UBC13 inh | Casp3 counter | UBC13 conf
C#CCOCCOCCOCCNc1nc(N2CCN(C(=O)[C@H]([C@@H](C)CC)n3cc(CCCCN)nn3)CC2)nc(N2CCN(C(=O)[C@H](CCCCN)n3cc(CC(C)O)nn3)CC2)n1 (some centres not stated) | . | 103 | 4 | -1 | 20 | . | .
Nc1nc(N)c2cc(Sc3ccc4ccccc4c3)ccc2n1 | 9 | 114 | . | -10 | 50* | 3 | 37
Cn1nc(OC(=O)Nc2ccccc2)cc1C(F)(F)F | 8 | 95 | . | . | -7 | . | .
CC(=O)Nc1ccc(NC(=O)c2nc(S(=O)(=O)Cc3cccc(C)c3)ncc2Cl)cc1 | 6 | 101 | -3 | 5 | 45* | 2 | 47*
Cc1cccc(N(C(=O)c2snc(C(N)=O)c2N)C(C(=O)NCC2CCCO2)c2c[nH]c3ccccc23)c1 (configuration not stated) | -11 | 93 | -2 | -1 | 77* | 4 | 81*
Cc1cc(NC(=O)Cn2c(=O)oc3ccccc32)no1 | . | 102 | 3 | -2 | 3 | . | .
O=C(Cn1cc(C(=O)c2cccs2)c2ccccc21)NC1CCCCC1 | 5 | 94 | -7 | -11 | 61* | -7 | 36
Cc1c(C(=O)Nc2ccc(S(=O)(=O)N(C)C3CCN(C)CC3)cc2)oc2ccccc12 | . | 87 | -44 | -1 | 56* | -2 | 34
Cc1cc(C)cc(NC(=O)CN2CCN(c3ccccn3)CC2)c1 | 22 | 89 | -2 | 0 | 3 | . | .
Oc1cc(Nc2ccncc2)cc2cccnc12 | . | 102 | 5 | 0 | 104* | -2 | 109*
O=C(COc1ccc(NC(=O)c2ccccc2)cc1)c1ccccc1 | 7 | 94 | -6 | -19 | 2 | . | .
Cc1ccc(C2=NNC(c3cccc(F)c3)S2)cc1 (configuration not stated) | -2 | 100 | -10 | -13 | -7 | . | .
COc1ccc(-c2sc3ccccc3c2C#Cc2cncn2C)cc1 | . | 117 | -2 | -16 | 59* | -1 | 44
CC/C(C)=N\Nc1nc(-c2cc3cc(OC)ccc3oc2=O)cs1 | . | 102 | -13 | 1 | -16 | . | .
Cc1c(C(=O)NN)[nH]c2ccc([N+](=O)[O-])cc12 | 6 | 102 | . | 5 | -8 | . | .
CCCn1c(=O)c2ccccc2n2c(SCCOc3ccc(C)cc3)nnc12 | 23 | 93 | -14 | 0 | 6 | . | .
COCc1cc(=O)[nH]c(Nc2nc3ccc(C)cc3o2)n1 | -8 | 94 | -7 | 0 | 74* | 27* | 89*
Cc1nnc(N2C(=O)C(=O)/C(=C(\O)c3ccc4c(c3)CC(C)O4)C2c2ccccc2)s1 (configuration not stated) | 1 | 92 | -2 | 0 | -2 | . | .
